Laboratory results published in PubChem BioAssay AID2149 (The Scripps Research Institute Molecular Screening Center, 2009).
About 1,800 (75%) of roughly 2,400 compounds were called active. So high a share suggests a set chosen from earlier hits. These entries were drawn from the full list. A number with no mark means an inactive call.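 Rule for the calls: active = inhibition above the primary screen limit, the mean inhibition of all tested compounds plus 3 SD (cut at about 25% in these data); inactive = the rest.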

System: tRNA 2'-phosphotransferase TPT1 [Candida albicans SC5314]
Assay: Candida albicans TPT1 inhibitors, confirmation, biochemical, fluorescence polarization, triplicate (AID 2149)
Details: recombinant caTPT1, fluorescence polarization, RNase T1 coupled; at 5 µM; hits give high values

SMILES	inhibition
CSC1=N/C(=C\C=C\c2cccs2)C(=O)S1	52.8% (active)
O=C(N/N=C/c1sc(N2CCCCC2)nc1-c1cccs1)c1cccnc1	44.1% (active)
O=C(O)C(c1ccccc1)N1C(=O)/C(=C\c2ccc(-c3cccc(Cl)c3)o2)SC1=S (centres undefined)	151% (active)
Cc1nc2ccccc2nc(=O)c1NNc1ccc([N+](=O)[O-])cc1	35.8% (active)
Cc1ccc(-c2nn(-c3ccccc3)cc2/C=C2\SC(=S)N(CCCCCC(=O)O)C2=O)o1	68.6% (active)
Cc1cc(C)c(/C=C2\C(=O)Nc3ccccc32)[nH]1	113% (active)
Cc1cc(O)c(C(=O)/C=C/c2c(F)c(F)c(F)c(F)c2F)c(=O)o1	63.4% (active)
Cc1ccc2[nH]c(=O)c(CN3CCCCC3)c(-c3ccccc3)c2c1	2.06%
CCOc1cc(/C=C(\C#N)c2nc(-c3cccs3)c(NC(C)=O)s2)ccc1O	90.5% (active)
CN=c1scc(-c2cc(OC)ccc2OC)n1/N=C/c1c(C)[nH]c2ccccc12	22.2%
Fc1ccc2nc(Nc3nc4c(s3)CCCC4)sc2c1	28.4% (active)
NC(=O)c1c(Nc2nc3c(F)cccc3s2)sc2c1CCCC2	92.7% (active)
Oc1ccc(/C=N/Nc2nc(-c3ccccc3F)nc3ccccc23)c(O)c1	29.1% (active)
COc1cc(/C=C(\C#N)c2nc3ccccc3[nH]2)ccc1O	112% (active)
O=C1NC(=O)C2C1C(c1ccc([N+](=O)[O-])cc1)=NN2Cc1ccccc1 (centres undefined)	33.2% (active)
CCN(CC)C(=O)CSC(Nc1cccc(F)c1)=C(C#N)C#N	46.5% (active)
CCN(CC)c1ccc(/C=N/Nc2nc(C)cc(C)n2)c(O)c1	34% (active)
CN1/C(=C\C=C2\N=C(c3ccc(F)cc3)OC2=O)C(C)(C)c2ccccc21	151% (active)
COc1ccc(N=C(C)c2sc3ccccc3c2O)cc1	70.2% (active)
CCOc1ccc(/C=C2\SC(=S)N(NC(=O)c3ccncc3)C2=O)cc1OC	51.7% (active)
CCOC(=O)c1c(NC(=S)Nc2ccccc2)sc2c1CCN(C)C2	42.8% (active)
NNC(=O)c1oc2nc(-c3ccccc3)cc(-c3ccco3)c2c1N	31.5% (active)
CCC(=C/c1sc2ccc3ccccc3c2[n+]1C)/C=C1\Sc2ccc3ccccc3c2N1C	84.5% (active)
CCOC(=O)/C(C#N)=C/c1ccc(N2CCN(Cc3ccccc3)CC2)cc1	81.9% (active)
Cc1c(-c2ccccc2)cn2c1-c1ccc(C)n1CC2	32.8% (active)

SMILES	inhibition
Cc1cccc(COc2ccccc2/C=N/Nc2ccc([N+](=O)[O-])cc2)c1	90.6% (active)
Cc1ccc(Nc2nc(Cl)c(C=O)s2)cc1	67.3% (active)
Cc1ccc(CC2S/C(=C(/C#N)C(=O)N3CCOCC3)N(c3ccccc3)C2=O)cc1 (centres undefined)	9.14%
CC(C)c1ccc(Nc2nnc(SCC(=O)c3nnc(-c4ccccc4)o3)s2)cc1	21.4%
Cc1cc(/C=C2/SC(=O)N(CC(=O)N3CCCC3)C2=O)ccc1N1CCOCC1	63.5% (active)
N#C/C(=C\c1ccc(N2CCOCC2)o1)C(=O)N1CCOCC1	170% (active)
Cc1ccc(C)c2[nH]c(=O)c(CCNC(=O)CC(C)C)cc12	3.97%
Cn1c2ccccc2c2cc(/C=C(\NC(=O)c3ccccc3)C(=O)NCC(=O)O)ccc21	80.3% (active)
CN(C)c1ccc(/C=C2\NC(=S)N(Cc3ccccc3)C2=O)cc1	160% (active)
O=C(NNc1c2ccccc2nc2ccccc12)c1cc2ccccc2cc1O	38.5% (active)
CCN1/C(=C/c2ccc3ccc(C)cc3[n+]2CC)Sc2ccccc21	44.2% (active)
Cc1ccc(N=C2NC(=O)/C(=C/C=C/c3ccco3)S2)cc1C	23.8%
Nc1c(C(=O)c2cccs2)sc2nsc(SCCN3CCCCC3)c12	67.7% (active)
CCOc1nnc(C)c2c(C)n(-c3cccc(Cl)c3)nc12	76.5% (active)
CCOC(=O)C1=C(C)Nc2sc(C(=O)c3ccc(Br)cc3)c(N)c2C1c1ccc(C(=O)OC)cc1 (centres undefined)	29.3% (active)
CCOC(=O)c1c(CC(C)C)csc1/N=C/C1=C(O)CCCC1=O	11.9%
COC(=O)c1[nH]c2cccc(C)c2c1NC(=O)CN1CCCc2ccccc21	19%
COc1cc(/C=C(\C#N)c2nc3c(s2)CC(C)CC3)ccc1O (centres undefined)	130% (active)
Cc1sc2nc(COC(=O)C(NC(=O)c3ccc(Cl)cc3Cl)C(C)C)[nH]c(=O)c2c1C (centres undefined)	55.1% (active)
C[n+]1ccc(/C=C/c2c[nH]c3ccccc23)cc1	56.5% (active)
O=C1Nc2cc(C(=O)N3CCN(c4ccc(F)cc4)CC3)ccc2NC1CSCc1cccc(F)c1 (centres undefined)	112% (active)
O=C(/C=C/c1ccc(N2CCOCC2)cc1)c1ccccc1	84.6% (active)
N#CC1=C(N)Oc2c(sc3ccccc23)C1c1ccco1 (centres undefined)	78.6% (active)
Cc1cccn2c(=O)c(/C=C3\SC(=S)N(CC(C)C)C3=O)c(NCCCOC(C)C)nc12	119% (active)
N#C/C(=C/c1ccc(N2CCOCC2)o1)C(=O)N1CCOCC1	184% (active)

SMILES	inhibition
COc1cc(/C=C2/SC(=S)N(Cc3ccccc3)C2=O)cc(OC)c1O	98.5% (active)
CCOc1ccc(-n2c(O)c(/C=N/c3ccnn3Cc3ccncc3)c3ccccc3c2=O)cc1	80.4% (active)
Cc1c(CC(=O)N2CCN(C(=O)C3COc4ccccc4O3)CC2)c(=O)oc2c(O)c(O)ccc12 (centres undefined)	7.54%
CCCOc1ccc(Cn2c(O)cc(=O)[nH]c2=O)cc1	22.1%
N#C/C(=C/c1ccc(N2CCCCC2)o1)C(=O)NCCc1c[nH]c2ccccc12	191% (active)
CN(c1ccccc1)c1ccc(/C=c2\s/c(=C(/C#N)C(=O)C(C)(C)C)n(Cc3ccco3)c2=O)cc1	127% (active)
COc1cc2c(cc1O)[C@H](Cc1ccc(Oc3cc(C[C@@H]4NCCc5cc(OC)c(O)cc54)ccc3O)cc1)NCC2	33.8% (active)
Cc1cccc(NC(=O)c2ccc(COc3ccccc3[N+](=O)[O-])o2)n1	7.02%
COc1ccc(Cc2nc(-c3ccccn3)no2)cc1OC	8.13%
O=C(Cc1nc2ccccc2[nH]c1=O)c1ccc(Cl)cc1	57.8% (active)
CCn1c(/C=C/c2ccc([N+](=O)[O-])o2)nc2ccccc2c1=O	36.7% (active)
O=C(CN1C(=O)c2ccccc2C1=O)NCc1ccc(C(=O)O)cc1	14.3%
N#C/C(=C(/O)COC(=O)COc1ccc(Cl)cc1)c1nc2ccccc2[nH]1	40.6% (active)
CC(=O)n1c(C=Nc2ccccc2)c(O)c2ccccc21	73.1% (active)
COc1cc(/C=C2/C(=O)NN(c3cccc(Cl)c3)C2=O)cc(Br)c1O	153% (active)
CCN1/C(=C\c2ccc3ccccc3[n+]2CC)Sc2cc(C)ccc21	78.3% (active)
CCC(c1nnnn1Cc1ccco1)N(Cc1cc2cc(OC)ccc2[nH]c1=O)C1CCCCC1 (centres undefined)	13.7%
O=C(Nc1ccc(S(=O)(=O)Nc2nccs2)cc1)c1cc(-c2ccncc2)nc2ccccc12	49.1% (active)
Cc1ccc(Nc2ccccc2N)cc1	25.8% (active)
O=[N+]([O-])c1ccc(N/N=C/c2ccccc2)cc1	41.6% (active)
Nc1nonc1-n1nnc(C(=O)N/N=C/c2cc(Br)ccc2O)c1CSC1=NCCS1	37.7% (active)
Cc1ccc(S(=O)(=O)N(C)c2nc3ccccc3n3c(C(C)C)nnc23)cc1	-0.34%
O=C(C[n+]1cc(Br)cc2ccccc21)c1ccc(F)cc1	37.5% (active)
CN1C(=O)/C(=C/C=C2\SCCN2C)OC1=S	172% (active)
